Reference: PubChem BioAssay AID1851 (National Center for Advancing Translational Sciences (NCATS), 2009)
“And” between values parts separate entries of the source, which are not always exact repeats. Equal values may be shown once. Among all 16,000 compounds or so, about 2,600 (16%) were called active. Inconclusive results (about 20%) are left out. The sample holds actives, similar compounds and a random draw of the others, so the mix is not that of the screen. A number with no mark means an inactive call. Calls come from the whole dose curve; as a rule, active = well fitted curve in the direction sought with a large enough effect; inconclusive = small, poorly fitted or top-dose-only effect, or effect the other way; inactive = no such curve, though single readings can be large or run the other way.
% is set by controls: 0 for no effect and ±100 for the full control effect.

Each compound was assayed against Cytochrome P450 2D6 (Homo sapiens) (UniProt P10635) (assay: Cytochrome panel assay with activity outcomes). Details: recombinant CYP, pro-luciferin dealkylation, luminescence, p450-cyp2d6; series mostly up to 57.1 µM; activity, negative = inhibition: at the top concentration.
Cytochrome P450 2D6 (Homo sapiens), sequence (P10635 whole entry, looked up): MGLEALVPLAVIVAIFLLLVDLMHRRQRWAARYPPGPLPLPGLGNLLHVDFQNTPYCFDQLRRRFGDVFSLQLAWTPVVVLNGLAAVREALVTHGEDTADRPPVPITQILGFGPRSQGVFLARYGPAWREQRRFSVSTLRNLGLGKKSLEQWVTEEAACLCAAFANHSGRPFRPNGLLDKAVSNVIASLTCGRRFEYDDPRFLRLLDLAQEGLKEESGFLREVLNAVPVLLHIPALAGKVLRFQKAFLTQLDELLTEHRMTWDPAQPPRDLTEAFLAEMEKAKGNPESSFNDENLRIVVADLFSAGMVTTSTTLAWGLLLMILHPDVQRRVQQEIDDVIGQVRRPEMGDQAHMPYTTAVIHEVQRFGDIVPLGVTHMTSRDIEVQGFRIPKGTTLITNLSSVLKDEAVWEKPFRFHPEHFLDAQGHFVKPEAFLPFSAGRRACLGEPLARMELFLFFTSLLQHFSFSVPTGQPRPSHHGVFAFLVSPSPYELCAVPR
With `O=C(CCCN1CCC(n2c(=O)[nH]c3ccccc32)CC1)c1ccc(F)cc1` the AC50 was 6.31 µM (active).
`CCNC(C)(C)[C@@H](SS)c1ccc(Br)cc1` was tested, and the AC50 was 2 µM (active).
`N#Cc1cccc(NC(=O)N2CCCC3(CCN(C(=O)Oc4ccccc4)CC3)C2)c1` was tested, and the “activity, negative = inhibition” value was -9.57%.
`Ic1ccccc1CN[C@@H]1C2CCN(CC2)[C@H]1C(c1ccccc1)c1ccccc1` was tested, and the AC50 was 0.0631 µM (active).
For `CC(N)Cc1ccccc1Sc1ccc(O)cc1` (stereo not drawn), the AC50 was 10 µM (active).
With `CCN(CC)c1ncnc2c1ncn2[C@@H]1O[C@@H](COP(=O)(O)OP(=O)(O)C(Br)(Br)P(=O)(O)O)[C@H](O)[C@@H]1O` the “activity, negative = inhibition” value was -10.4%.
In the case of `c1ccc2c(c1)[I+]c1ccccc1-2`, the AC50 is reported as 3.98 µM (active) and 794 nM (active).
`Cc1cc(NC(=O)CCC(=O)N2CCC3(CC2)OCCO3)no1` was tested, and the “activity, negative = inhibition” value was 4.64%.
For `C=CCN1CC[C@@]23c4c5ccc(O)c4O[C@H]2/C(=N\N=C2/CC[C@@]4(O)[C@H]6Cc7ccc(O)c8c7[C@@]4(CCN6CC=C)[C@@H]2O8)CC[C@]3(O)[C@@H]1C5`, the “activity, negative = inhibition” value was -18.6%.
`O=C1NC(=S)NC(=O)C1=Cc1cccc2cc3ccccc3cc12` was tested, and the activity, negative = inhibition was -0.164% [at 11.4 µM].
With `CCCCCCCC/C=C\CCCCCCCC(N)=O` the “activity, negative = inhibition” value was 12.7%.
With `CC[C@@H](C)[C@H]1O[C@]2(CC[C@@H]1C)C[C@@H]1C[C@H](C/C=C(/C)[C@H](O[C@@H]3C[C@H](OC)[C@H](O[C@@H]4C[C@H](OC)[C@@H](O)[C@H](C)O4)[C@H](C)O3)[C@@H](C)/C=C\C=C3CO[C@@H]4[C@H](O)C(C)=C[C@@H](C(=O)O1)[C@]34O)O2` (tested in a mixture with another compound) the “activity, negative = inhibition” value was 5.21%.
For `O=C(c1ccco1)N1CCC[C@@]2(CCN(Cc3ccncc3)C2)C1`, the AC50 was 12.6 µM (active).
In the case of `CCCCn1c(O)c(C(CC)=NCc2ccc(F)cc2)c(=O)[nH]c1=O`, the “activity, negative = inhibition” value is reported as -4.9%.
In the case of `O=C(O)CN1CCN(CC(=O)O)CC(=O)[O][Hg][O]C(=O)C1`, the AC50 is reported as 3.16 µM (active).
With `O=C(c1cc(=O)[nH]c2ccc(Br)cc12)N1CCC2(CC1)OCCO2` the AC50 was “inactive”.
For `C[C@H](N[C@@H](C)CCc1ccccc1)[C@H](O)c1ccc(O)cc1`, the AC50 was 2 µM (active).
With `NCC#Cc1ccccc1` the “activity, negative = inhibition” value was -4.23%.
`COC(=O)C1(C)C=C2C(=C(C)C(=O)C2C)CN1` (stereo not drawn) was tested, and the “activity, negative = inhibition” value was -5.73%.
With `NC(N)=NN=Cc1c(Cl)cccc1Cl` the AC50 was 10 µM (active).
For `CC(C)C(=O)N1C2CCC1CC(O)(c1ccc(F)cc1)C2` (stereo not drawn), the “activity, negative = inhibition” value was -8.02%.
`CN(C)C(=O)Oc1ccc[n+](C)c1` was tested, and the “activity, negative = inhibition” value was 11.3%.
For `CC(Oc1ccc(-c2ccccc2)cc1)C(=O)O` (stereo not drawn), the “activity, negative = inhibition” value was -18.2%.
With `CCc1ccc(CCN2CCCCC2)nc1` the AC50 was 1.58 µM (active).
For `C[C@]12CC[C@H](O)C[C@@H]1CC[C@H]1[C@H]2CC[C@]2(C)[C@H](C(=O)CO)CC[C@@H]12`, the “activity, negative = inhibition” value was -4.84%.
In the case of `NC[C@H](CC(=O)O)c1ccc(Cl)cc1`, the AC50 is reported as 0.794 µM (active).
With `O=c1ccc2[nH]cc(C3=CCNCC3)c2[nH]1` the AC50 was 2.51 µM (active).
In the case of `CC(=O)NCCc1c[nH]c2ccccc12`, the “activity, negative = inhibition” value is reported as 1.29%.
In the case of `C=C[C@]12CN(C)[C@H]3C1[C@@]1(C(=O)Nc4ccccc41)[C@H]1C[C@H]2[C@H]3CO1`, the activity, negative = inhibition is reported as -2.6% [at 25.6 µM].
For `c1ccc(C[C@@H](c2ccccc2)N2CCCCC2)cc1`, the AC50 was 2 µM (active).
With `O=C(Nc1ccc(Cl)cc1C(=O)c1ccccc1)c1ccco1` the “activity, negative = inhibition” value was -13.7%.
With `Cn1ccnc1` the “activity, negative = inhibition” value was 7.17%.
With `CN1CCC(c2c[nH]c3ccc(O)cc23)CC1` the “activity, negative = inhibition” value was -0.301%.
With `NCc1cc(=O)[nH]o1` the AC50 was “inactive”.
`C[C@]12CC[C@@H]3[C@H](CCC4=CC(=O)CC[C@]43C)[C@]1(O)CC[C@@]2(O)C(=O)CO` was tested, and the “activity, negative = inhibition” value was 16.3% [at 11.4 µM].
With `O=C(CCCN1CCC2(CC1)C(=O)N(Cc1cccc(F)c1)CN2c1ccccc1)c1ccc(F)cc1` the AC50 was 3.16 µM (active).
In the case of `CCCc1cc2c(n1Cc1ccc(C)cc1)C(C)C1CN(C(=O)c3ccccc3)C(C)(C(=O)OC)C21` (stereo not drawn), the “activity, negative = inhibition” value is reported as -18%.
In the case of `O=C(c1ccccc1)[C@H]1[C@H](c2ccccc2[N+](=O)[O-])N1C1CCCCC1` (stereo partly drawn), the activity, negative = inhibition is reported as -1.09% [at 11.4 µM].
With `CCN1C[C@@]2(COC)[C@H]3[C@@H](OC)[C@H]4C1[C@@]3([C@H](OC)C[C@@H]2O)[C@H]1C[C@@]2(O)[C@@H](OC(=O)c3ccccc3)[C@@H]1[C@@]4(OC(C)=O)[C@H](O)[C@@H]2OC` the activity, negative = inhibition was -3.27% [at 25.6 µM].
In the case of `N[C@@H](CSC1c2ccccc2-c2ccccc21)C(=O)O`, the activity, negative = inhibition is reported as -14.3% [at 11.4 µM].
`CC(=O)NBr` was tested, and the “activity, negative = inhibition” value was 4.43%.
In the case of `NP(N)(=O)NC(=O)c1ccc(F)cc1`, the “activity, negative = inhibition” value is reported as 0.0851%.
With `C[n+]1c(/C=C\c2ccc(O)c3ncccc23)[se]c2ccccc21` the AC50 was 1 µM (active).
`N[C@H](CCCCCP(=O)(O)O)C(=O)O` was tested, and the AC50 was “inactive”.
In the case of `Fc1ccc(CCNCc2ccc(Cl)c(Cl)c2)cc1`, the AC50 is reported as 0.398 µM (active).
With `C=C(C)[C@H]1CC[C@]2(C(=O)O)CC[C@]3(C)[C@@H](CC[C@H]4[C@@]5(C)CC[C@@H](O)C(C)(C)[C@@H]5CC[C@@]43C)[C@H]12` the “activity, negative = inhibition” value was 7.05% [at 25.6 µM].
With `CCNC(=O)[C@@H]1O[C@@H](n2cnc3c(N)ncnc32)[C@@H](O)[C@H]1O` the “activity, negative = inhibition” value was -3.38%.
With `Cc1ccc(S(=O)(=O)NCC2CCC(C(=O)N3CCC4(CC3)OCCO4)CC2)cc1` (stereo not drawn) the “activity, negative = inhibition” value was 5.05%.
